Screening results from PubChem BioAssay.
hNpr1 antagonist – human Npr1 receptor antagonism | P16066 | HEK293 hNpr1 GloSensor cGMP, ANP-stimulated luminescence | Potency, µM (highest dose often 46.3 µM), without a hit: top-dose activity change, negative = inhibition, most hits filed as inhibitors | 76,000 compounds, 1.6% hits | AID 1347048; calls by dose curve; note: nearly all actives have a fitted effect of over 60% in size
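HEK293 cells stably expressing human Npr1 and cGMP GloSensor pGS-40F, loaded 2 h with 2% GloSensor reagent, given compound 30 min at room temperature. Luminescence read before and 20 min after 0.1 nM hNppA.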
Luciferase inh – inhibitors of firefly (Photinus pyralis) luciferase; P08659; purified P. pyralis luciferase, luminescence, biochemical; Potency, µM (top dose mostly 115 µM), hits mostly inhibitors; 76,000 compounds, 2.5% hits; note: nearly all actives have a fitted effect of over 65% in size
Target sequence (P08659 whole entry, looked up): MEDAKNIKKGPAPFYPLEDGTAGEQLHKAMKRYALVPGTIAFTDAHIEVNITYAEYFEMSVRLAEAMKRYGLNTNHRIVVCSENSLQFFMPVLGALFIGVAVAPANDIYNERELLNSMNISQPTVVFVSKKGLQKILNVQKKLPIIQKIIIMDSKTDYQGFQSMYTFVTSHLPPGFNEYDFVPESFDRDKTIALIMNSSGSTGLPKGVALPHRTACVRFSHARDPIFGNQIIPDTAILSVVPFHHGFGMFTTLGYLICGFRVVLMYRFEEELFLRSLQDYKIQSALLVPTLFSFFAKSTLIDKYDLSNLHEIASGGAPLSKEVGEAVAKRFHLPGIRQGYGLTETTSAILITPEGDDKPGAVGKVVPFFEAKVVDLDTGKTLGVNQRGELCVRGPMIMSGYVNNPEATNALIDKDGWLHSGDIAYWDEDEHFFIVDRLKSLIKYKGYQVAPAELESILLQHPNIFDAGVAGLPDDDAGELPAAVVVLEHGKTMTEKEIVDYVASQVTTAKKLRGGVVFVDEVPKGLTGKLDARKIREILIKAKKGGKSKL
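Purified 10nM P. pyralis luciferase with 10uM D-luciferin and 10uM ATP in 50mM Tris acetate pH 7.5, 10mM Mg acetate, 0.01% Tween-20, 0.05% BSA. qHTS titration; luminescence read by CCD imager.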
NIH3T3 tox – kills NIH 3T3 cells. Potency, µM (series often up to 96.7 µM), inactives show at the highest dose activity change, negative = cytotoxicity, hits mostly inhibitors. 94,000 compounds, 4.3% hits. NIH 3T3 viability, CellTiter-Glo ATP luminescence, 48-72 h; note: nearly all actives have a fitted effect of over 55% in size
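Viability of NIH 3T3 cells after 48 or 72 hr compound treatment at 37 °C was assessed by CellTiter-Glo, with luminescence imaged following a 10 min room-temperature step.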
HEK293 tox – HEK 293 cell cytotoxicity | HEK 293 viability, ATP luminescence (CellTiter-Glo), 48-72 h | Potency, µM (top dose mostly 115 µM), for the others: at the highest dose activity change, negative = cytotoxicity, usual class: inhibitors | 94,000 compounds, 6.6% hits; note: nearly all actives have a fitted effect of over 60% in size
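Read-out: CellTiter-Glo ATP luminescence. Cells: HEK 293, 250 cells/well. Exposure: 48 or 72 hr, 37 degree Celsius.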
An asterisk follows results filed as active; i = inactive; u = inconclusive; x = not tested or not shown; ! = repeats disagree; [ ] = remark or other dose. Most compounds without a hit are left out; they make up all but 11% or so of the library. Unless noted, calls come from the whole dose curve; as a rule, active = well fitted curve in the direction sought with a large enough effect; inconclusive = small, poorly fitted or top-dose-only effect, or another doubt; inactive = no such curve, though single readings can be large; an effect the other way counts as inactive or inconclusive. % is set by controls: 0 for no effect and ±100 for the full control effect; potency is the fitted concentration of half-maximal effect.

SMILES | hNpr1 antagonist | Luciferase inh | NIH3T3 tox | HEK293 tox
N#Cc1cccnc1-c1ccc(C(=O)N2CCC(NC(=O)c3ccncc3)CC2)cc1 | x | x | -26.7% | -15.0%
COCCN(C)C(=O)C1(C)CN(Cc2ccccc2)Cc2ccc(NCC(C)C)nc21 (stereo not given) | 0.6%[70.6 µM] | i | u | 79.4µM*
O=C(c1ccc(Cl)cc1)N1CCC2(CC1)CC(c1cccc(C(F)(F)F)c1)=NO2 | x | x | u | 31.6µM*
COc1ccc(CN2Cc3cc(NC(=O)c4ccccc4F)ccc3OC(C)C2=O)c(OC)c1 (stereo not given) | -2.1% | i | u | 35.5µM*
C=CCNC(=O)c1coc(COc2ccc3c(c2)C(c2ccc(C)cc2)N(C(=O)C2CC2)CC3)n1 (stereo not given) | -19.9% | i | u | u
CC(=O)Nc1cccc(-c2cc3c(ccn3CC3CCN(C)CC3)c(N3CCOCC3)n2)c1 | 1.9% | i | u | -28.5%
O=C(c1ccc2nnc(C3CCCC3)n2c1)N1CCOCC1 | x | x | -9.2%[138 µM] | i
COCCN1CCNc2nc(COc3ccc(Oc4ccccc4)cc3)n(Cc3ccccc3)c2C1=O | -21.7% | i | 44.7µM* | u
Cn1cc(-c2cnc(Nc3ccncc3)c3c2CCO3)cn1 | 1.6%[70.6 µM] | i | 89.1µM* | u
CCn1nccc1C(=O)N1CCCC(n2cc(-c3nc(-c4ccccc4)no3)nn2)C1 (stereo not given) | 12.6µM* | u | -28.7% | u
NC(Cc1ccccc1)C(=O)N1CCN(c2ccccn2)CC1 (stereo not given) | -6.7% | i | -3.9% | -27.0%
CC(C)c1ccc(CN2CC(Oc3ccccc3C(=O)NC3CC3)C2)cc1 | -4.3% | i | u | u
Cn1ncc2c(C(=O)NC3CCOC3)cc(-c3cccc(F)c3)nc21 (stereo not given) | x | x | u | -23.2%
O=C(C1CN(c2ccccc2)C(=O)N1)N1CCOCC1 (stereo not given) | 0.0%[70.6 µM] | i | 3.6%[138 µM] | -4.3%[172 µM]
Cc1nn(-c2ccccc2)c2c1C(C)N(C1CCN(C(=O)c3ccc(Cl)nc3)CC1)C2=O (stereo not given) | x | x | 35.5µM* | u
N#Cc1cccc(CN2C[C@@H](CO)[C@H](C(=O)NC3CC3)C2)c1 | -0.1% | i | i | -0.8%
c1ccc(CN[C@@H]2C[C@@H]3CO[C@H](c4ccccc4)C[C@@H]3C2)cc1 | x | x | -26.5% | u
COCC(=O)N1CCCC(C(=O)N2CCC(c3nc4ncccc4[nH]3)CC2)C1 (stereo not given) | x | x | i | 4.1%
CCOc1ccccc1C1NC(=O)N(CC(=O)Nc2cccc(Cl)c2)C2=C1C(=O)OC2 (stereo not given) | -21.7% | i | u | 35.5µM*
COc1ccc(C2=NOC3(CCN([S+](=O)([O-])c4ccccc4)C3)C2)cc1 (stereo not given) | -14.9% | u | u | 44.7µM*
Cc1cn2nc(C(=O)Nc3ccccc3)cc2c(N(C)Cc2ccccc2)n1 | 14.8% | i | u | u
Cc1cccc(C)c1-c1nnc2ccc(C(=O)NCc3ccccc3)cn12 | x | x | u | -23.1%[172 µM]
O=C(C1CCCC1)N1CC2(CCN(CC3CCCCC3)C2)Cc2ccccc21 (stereo not given) | x | x | 31.6µM* | u
COc1ccc(CN2C[C@H]3CN(Cc4ccc(Cl)cc4)CCN3C2=O)cc1 | u | i | u | 70.8µM*
O=C(NCCCc1ccccc1)C1CCCN(c2nc3ncccc3o2)C1 (stereo not given) | 12.5% | i | -17.1% | -27.4%
SMILES | hNpr1 antagonist | Luciferase inh | NIH3T3 tox | HEK293 tox
COc1ccc(-c2ccc(C(=O)N3CCCC3)cc2)nn1 | x | x | 17.8µM* | 25.1µM*
O=C1COc2ccc(NCc3cccs3)nc2CN1Cc1ccc(C(F)(F)F)cc1 | u | i | 79.4µM* | 79.4µM*
O=C(c1ccc(Cl)nc1)N1CCN(CCn2nc3n(c2=O)CCCC3)CC1 | x | x | i | 0.1%
COc1ccc(-c2cnc([C@@H]3COCCN3Cc3cccc(C#N)c3)[nH]2)cc1 | -1.3%[70.6 µM] | i | -18.2%[138 µM] | u
O=[S+]([O-])(c1cccc(C(F)(F)F)c1)N1CCCN(c2ccnc3ccnn23)CC1 | x | x | u | 44.7µM*
CC(Oc1cccc(Cl)c1)C(=O)Nc1ccc2c(N3CCOCC3)ncnc2c1 (stereo not given) | -24.3% | i | u | 44.7µM*
Cc1cc(C(=O)N2CCC(N3C[C@H](Oc4ccccc4)[C@@H]3c3ccncc3)CC2)n(C)n1 | x | x | -15.2% | u
Cc1ccc(-c2cc3c(ccn3C)c(C(=O)NCc3cccnc3)n2)cn1 | 7.8%[70.6 µM] | i | 35.5µM* | u
Cc1cc(S(=O)(=O)N2CCC(n3cnnc3-c3ccccc3)CC2)ccc1F | -27.7% | i | -23.4% | -23.2%
CN(Cc1ccc(F)cc1)C(=O)Nc1ccc(Cl)cc1 | -27.8%[70.6 µM] | u | u | 89.1µM*
O=C(CN1C(=O)C(Oc2ccc(F)cc2)C12CCCCC2)NCC1CC1 (stereo not given) | x | x | -20.8% | u
O=C(c1ccccn1)N1CCOc2c(O)cc(-c3cccc(Cl)c3)cc2C1 | -24.3% | i | -26.3% | 44.7µM*
O=C(Nc1ccc(F)cc1)N1CCOc2ccc(CN3CCc4ccccc4C3)cc2C1 | -3.9% | i | u | u
COc1ccc(-c2noc([C@@H]3C[C@@H](O)CN3Cc3ccccn3)n2)cc1 | u | u | 35.5µM* | u
C[C@@H](NC(=O)N1CCOC[C@H]1c1ncc(-c2ccc(OC(F)(F)F)cc2)[nH]1)c1ccccc1 | 0.3% | i | u | u
O=C(OCc1ccccc1)N1CCOCC12CCN(Cc1ccc3[nH]ccc3c1)CC2 | -20.9%[70.6 µM] | i | u | u
Cc1nn2c(c1-c1ccccc1[S+](C)(=O)[O-])N(Cc1ccccc1F)CCC2 | -7.8%[70.6 µM] | i | 31.6µM* | u
Cc1cccc(C(=O)N2CCC3(CC2)CC(Cc2ccc(F)cc2)CCO3)c1 (stereo not given) | -15.7% | i | u | 44.7µM*
Cc1ccc(S(=O)(=O)N[C@H]2CO[C@H]3[C@@H]2OC[C@@H]3Nc2nccc(C(C)(C)C)n2)cc1 | 3.55µM* | u | u | 25.1µM*
COc1ccc(CN2Cc3[nH]cnc3C[C@H]2c2nc(-c3ccccn3)no2)cc1 | -17.7%[70.6 µM] | 35.5µM* | u | u
CC1=Nc2cc(C(=O)NCCCN(C)C)ccc2Sc2ccc(Cl)cc21 | -11.8% | i | 22.4µM* | 25.1µM*
O=C(c1cc2ccccc2[nH]1)N1CCC(c2noc(C3CC3)n2)C1 (stereo not given) | u | 28.2µM* | u | u
COc1ccccc1C(=O)N1CCn2c(nnc2-c2ccc(NC(C)=O)cc2)C1 | x | x | -14.6% | u
COc1cncc(Nc2cnc3ccc(N(C)Cc4ccc(F)cc4)nn23)c1 | u | i | u | u
CC(C)(C)OC(=O)N1CC(Nc2ccccc2O)C1 | x | x | -24.0%[138 µM] | -13.4%[172 µM]
O=C(O)c1ccc(-c2ccc(OC(F)(F)F)cc2)cc1 | x | x | i | i
CC1(C(=O)NC2CCOCC2)CCCc2cnc(NCc3ccccc3)nc21 (stereo not given) | 0.0%[70.6 µM] | i | -23.2%[138 µM] | u
